Values joined by “and” are separate entries in the source; they are usually repeats but may differ in a detail not shown here. Equal entries are not always repeated. Inconclusive results are not listed. Where a call stands in place of a potency, no number is given. Where a structure was tested more than once in an assay, its records may differ in their call. Active and inactive are the calls of the source. Calls follow the shape of the dose curve; as a rule, active = well fitted activation curve with a large enough effect in the repeat runs; inconclusive = weak or mixed curves; inactive = flat fitted curve, though single readings scatter.
Potency is read from the fitted curve at half-maximal effect.

A short description of the test: A CellTox Green Cytotoxicity Assay to monitor cytotoxicity in HepG2 cells - 32 hour (AID 1224883). Also: nearly all actives have a fitted effect of over 50% in size. The settings on record: CellTox Green fluorescence; series mostly up to 76.8 µM. From the text: National Center for Advancing Translational Sciences [NCATS]
NIH Chemical Genomics Center [NCGC]
U.S. Environmental Protection Agency [EPA]
National Institutes of Environmental Health Sciences [NIEHS]
National Toxicology Program [NTP]
Cell-based models are critical for drug discovery. Determining the natural cytotoxic effects resulting from test compounds is an essential research activity. A CellTox Green Cytotoxicity Assay to monitor cytotoxicity in real time of continues cell culture during 40 hours of the compound treatment was used to screen Tox21 10K library compounds in HepG2 cells. CellTox Green Cytotoxicity Assay is a nonlytic, homogeneous, biofluorescent method to measure cytotoxicity in cell culture after experimental manipulation. The assay system uses a proprietary asymmetric cyanine dye that is excluded from viable cells but preferentially stains the dead cell's DNA. […] Viable cells produce no appreciable increases in fluorescence. Therefore, the fluorescence signal produced by the binding interaction with dead cell DNA is proportional to cytotoxicity.
The mixture of HepG2 cell suspension and reagents were dispensed at 600cells/6 ul/well in 1536-well tissue culture treated black solid bottom plates using a Multidrop dispenser. After the assay plates were incubated at a 37 C/5% CO2 incubator for 5 hours, 23 nL of compounds dissolved in DMSO, positive and negative controls was transferred to the assay plate by a pintool work station. The plates were incubated at 37 C for 40 hours. The fluorescence intensity were measured at 0h, 8h, 16h, 24h, 32h and 40h time points using ViewLux plate reader during compound treatment.
On to `O=C(NC(=O)c1c(F)cccc1F)Nc1cc(Cl)c(F)c(Cl)c1F`, for which the Potency result was “inactive”. The same measure, in the same setting: in the case of `CCC1(c2cccc(O)c2)CCCCN(C)C1` (stereo not given) it was “inactive”; in that of `C=C(Cl)CSC(=S)N(CC)CC`, “inactive”. Still for that read-out and setting: in the case of `CCNP(=S)(OC)O/C(C)=C/C(=O)OC(C)C` (stereo not given) it was “inactive”; in that of `CNC(=O)O/N=C(/CSC)C(C)(C)C`, “inactive”; in that of `O=C(O)C(F)(F)C(F)(F)C(F)(F)C(F)(F)C(F)(F)C(F)(F)F`, “inactive”. Same read-out and setting: in the case of `CCOC(=O)NC(C)(C)Cc1ccc(Cl)cc1` it was “inactive”; in that of `c1ccc2c(c1)CCNC2`, “inactive”; in that of `CCC(C)C(C)(COC(N)=O)COC(N)=O` (stereo not given), “inactive”. On to `CCOC(=O)CCl`, for which the Potency entry was “inactive”.

As to `CCCOc1nn(C(=O)NS(=O)(=O)c2ccccc2C(=O)OC)c(=O)n1C`, the Potency result is “inactive”. Still for that read-out and setting: in the case of `C=CC=O` it was “inactive”; in that of `Cc1ccc(Cl)c(O)c1`, “inactive”. In the case of `Cc1ccc2c(c1)C1CN(C)CCC1N2` (stereo not given), the cytotoxicity increase was 14.3% [at 15.8 µM] (inactive). `CN1C(=O)COc2c(C(=O)NC3CN4CCC3CC4)cc(Cl)cc21` (stereo not given): the Potency result is “inactive”. In the case of `Oc1ccc2c3c1O[C@H]1[C@@H](O)C=C[C@H]4[C@@H](C2)NCC[C@@]341`, the Potency entry is “inactive”. On the same count and under the same terms, in the case of `O=c1[nH]c2ccccc2n1C1CCNCC1` it was “inactive”.

Consider `CCCCCCC(=O)CCCCCC/C=C/C[C@@H](O)[C@H](O)[C@@](N)(CO)C(=O)O`, for which the cytotoxicity increase was -23.6% [at 15.8 µM] (inactive). As for `CCOC1Oc2ccc(OS(C)(=O)=O)cc2C1(C)C` (stereo not given), the Potency result is “inactive”.

As to `O=C1C2CC=CCC2C(=O)N1SC(Cl)(Cl)Cl` (stereo not given), the Potency entry was “inactive and 9.61 µM (active)”. As to `ClC(Cl)(Cl)Cl`, the Potency entry is “inactive”. The same measure, in the same setting: in the case of `O=C1CCCCC1Cl` (stereo not given) it was “inactive”; in that of `CCCC(C)(COC(N)=O)COC(N)=O`, “inactive”. Still for that read-out and setting: in the case of `O=C(O)c1c(Cl)ccc2cc(Cl)cnc12` it was “inactive”. Consider `Clc1cc2c(cc1Cl)Oc1cc(Cl)c(Cl)cc1O2`, for which the cytotoxicity increase is 4.82% [at 0.29 µM] (inactive). For the compound `Cl/C=C/CCl`, the Potency entry is “inactive”.

On to `CCN(CC)C1CCCCC1`, for which the Potency entry was “inactive”.

In the case of `CC[C@@H](CO)NC(=O)[C@@H]1C=C2c3cccc4c3c(cn4C)C[C@H]2N(C)C1`, the Potency result was “inactive”.

Take `CC(C)c1ccc(O)cc1`: the Potency result was “inactive”.

Turning to `BrCC1CO1` (stereo not given), the Potency result was “inactive”. Still for that read-out and setting: in the case of `COP(=O)(OC)O/C(C)=C/C(=O)N(C)C` it was “inactive”; in that of `COc1ccccc1OC`, “inactive”; in that of `CCN[C@@H](C)Cc1ccccc1`, “inactive”.

As to `ClC1=C(Cl)C2(Cl)C(CBr)CC1(Cl)C2(Cl)Cl` (stereo not given), the Potency entry is “inactive”.

As for `CS(=O)(=O)c1ccc(C(=O)C2C(=O)CCCC2=O)c(Cl)c1COCC(F)(F)F`, the Potency entry was “inactive”. Same read-out and setting: in the case of `Cc1cc(OC(=O)N(C)C)nn1C(=O)N(C)C` it was “inactive”. Same read-out and setting: in the case of `CCSC(=O)Cl` it was “inactive”; in that of `CCC(C(N)=O)N1CCCC1=O` (stereo not given), “inactive”. Same read-out and setting: in the case of `CCOC(=O)c1ncn2c1CN(C)C(=O)c1c(I)cccc1-2` it was “inactive”; in that of `COc1ccc(C=O)cc1O`, “inactive”.

The values are drawn from PubChem BioAssay (Tox21).
